Experimental data published in PubChem BioAssay (NCATS).
Records with an inconclusive call do not appear. A call without a number means that no potency is given here. Values without a mark were called inactive. Activity calls are given as the source filed them. The call rests on the fitted dose curve; in most records, active means well fitted curve in the direction sought with a large enough effect; inconclusive means small, poorly fitted or top-dose-only effect, or another doubt; inactive means no such curve, though single readings can be large; an effect the other way counts as inactive or inconclusive. Where a SMILES comes first, the peptide text is derived from it. [ ]: non-standard residue; d: D form. ξ: configuration not given here. ξPhe(βξ-Me) = CC(c1ccccc1)C(N)C(=O)O; GABA = NCCCC(=O)O

Tests used:
[1] = P-glycoprotein substrates identified in KB-3-1 adenocarcinoma cell line, qHTS therapeutic library screen (AID 1346986); further: nearly all actives have a fitted effect of over 60% in size
How it was run: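 Viability by CellTiter-Glo after 72 h compound exposure at 37 degree C, 5% CO2. Cytotoxic call: curve class -1.1 to -2.4, maximum response >50%, AC50 < 10 uM, compared across KB-3-1 and P-gp-overexpressing KB-8-5-11.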

[2] = P-glycoprotein substrates identified in KB-8-5-11 adenocarcinoma cell line, qHTS therapeutic library screen (AID 1346987); further: nearly all actives have a fitted effect of over 65% in size; on activity change, negative = cytotoxicity: series mostly up to about 44 µM
How it was run: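 In this qHTS, P-gp-rich KB-8-5-11 cells received library compounds across a concentration range. Viability was quantified by luminescence after 72 h at 37 degree C.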

C=C1[C@H]2CC[C@]3(O)[C@@](CC[C@@H]4[C@](C)(C(=O)O)CCC[C@]43C)(C2)[C@H]1OC(=O)/C(C)=C\C
Potency [1]: inactive
Potency [2]: inactive

CC(=O)O[C@@H]1[C@H]2[C@@H](OC(=O)c3ccccc3)[C@@H](C)C[C@]2(O)[C@H](OC(C)=O)[C@@]2(C)[C@@H]3CC(C)(C)C(=O)[C@]3(OC(C)=O)C[C@@]12C
Potency [1]: inactive

COc1c(C)c(OCC=C(C)C)cc2c1C(=O)NC2=O
Potency [1]: inactive
Potency [2]: inactive

C[C@@H]1O[C@@H](O[C@H]2[C@H](OC(=O)[C@]34CCC(C)(C)C[C@H]3C3=CCC5[C@@]6(C)CC[C@H](O[C@@H]7O[C@H](CO[C@@H]8OC[C@H](O)[C@H](O)[C@H]8O)[C@@H](O)[C@H](O)[C@H]7O)C(C)(C)C6CC[C@@]5(C)[C@]3(C)C[C@H]4O)OC[C@@H](O)[C@@H]2O)[C@H](O)[C@H](O)[C@H]1O[C@@H]1OC[C@H](O)[C@H](O[C@@H]2OC[C@@H](O)[C@H](O)[C@H]2O)[C@H]1O (some centres not stated)
outcome [1]: inactive [at 9.29 µM]
activity change, negative = cytotoxicity [2]: 1.25% [at 9.29 µM]

CC1(C)O[C@@]2(C)CC[C@@H]1C[C@@H]2OC1OC(CO)C(O)C(O)C1O (some centres not stated)
Potency [1]: inactive
Potency [2]: inactive

O=C(O)[C@H]1CCCC[C@H]1C(=O)N1CCc2ccccc2[C@H]1CN1C(=O)c2ccccc2C1=O
Potency [1]: inactive
Potency [2]: inactive

Cc1ccc2c(c1)C=Cc1cc(C)ccc1C2c1cn(Cc2ccc(C(=O)Nc3nn[nH]n3)o2)c(=O)[nH]c1=S
Potency [1]: inactive
Potency [2]: inactive

COc1ccccc1[C@@H]1C2=C(CC(C)(C)CC2=O)Nc2n[nH]c(C(F)(F)F)c21
Potency [1]: inactive

C=C(C(=O)OC)C1CCC2(C)C(O[C@@H]3O[C@H](CO)[C@@H](O)[C@H](O)[C@H]3O)CC(=O)C(C)C2C1O (some centres not stated)
Potency [1]: inactive
Potency [2]: inactive

CC(=O)NC(CCC(=O)O)C(=O)NCCc1ccc(O)cc1 (configuration not stated)
Potency [1]: inactive
Potency [2]: inactive

CCC(CCO[C@@H]1O[C@H](CO[C@H]2OC[C@](O)(CO)[C@H]2O)[C@@H](O)[C@H](O)[C@H]1O)C(C)(C)O (some centres not stated)
Potency [1]: inactive
Potency [2]: inactive

CC(C)=CCC[C@](C)(O[C@@H]1O[C@H](CO[C@@H]2OC[C@@H](O)[C@H](O)[C@H]2O)[C@@H](O)[C@H](O)[C@H]1O)[C@H]1CC[C@]2(C)[C@@H]1[C@H](O)C[C@@H]1[C@@]3(C)CC[C@H](O[C@@H]4O[C@H](CO)[C@@H](O)[C@H](O)[C@H]4O[C@@H]4O[C@H](CO)[C@@H](O)[C@H](O)[C@H]4O)C(C)(C)[C@@H]3CC[C@]12C
Potency [1]: inactive
Potency [2]: inactive

CC1=CCC2C(C)(CO)CCCC2(C)C1CC12OC1C(O)C(CO)=CC2O (configuration not stated)
Potency [1]: inactive
Potency [2]: inactive

C[C@]12C=CC(=O)C=C1CC[C@@H]1[C@@H]2[C@@H](O)C[C@@]2(C)[C@H]1CC[C@]2(O)C(=O)COC(=O)CCC(=O)O
Potency [1]: inactive
Potency [2]: inactive

C/C=C(\C)C(=O)O[C@H]1[C@H](O)[C@]2(COC(C)=O)[C@H](O)C[C@]3(C)C(=CCC4[C@@]5(C)CC[C@H](O[C@@H]6O[C@H](C(=O)O)[C@@H](O[C@@H]7O[C@H](CO)[C@@H](O)[C@H](O)[C@H]7O)[C@H](O)[C@H]6O[C@@H]6O[C@H](CO)[C@@H](O)[C@H](O)[C@H]6O)[C@](C)(CO)C5CC[C@]43C)[C@@H]2CC1(C)C (some centres not stated)
outcome [1]: inactive [at 9.29 µM]
activity change, negative = cytotoxicity [2]: 3.98% [at 9.29 µM]

C/C=C/C1=CC2=C(CO1)C(=O)[C@](C)(O)[C@H](OC(=O)c1c(O)cc(OC)c(O)c1C)C2
Potency [1]: inactive

CC1CCC2(C(=O)OC3OC(CO)C(O)C(O)C3O)CCC3(C(=O)O)C(=CCC4C5(C)CCC(OC6OC(C)C(O)C(O)C6O)C(C)(C)C5CCC43C)C2C1C (configuration not stated)
Potency [1]: inactive

O=C(/C=C/c1ccc(O)cc1)OCC1=CC2OC(=O)C3=CO[C@@H](O[C@@H]4O[C@H](CO)[C@@H](O)[C@H](O)[C@H]4O)[C@H]1[C@@H]32 (some centres not stated)
Potency [1]: inactive
Potency [2]: inactive

C=CC(C)(O)CC/C=C(\C)C(=O)OC1CC2(C(=O)O)CCC3(C)C(=CCC4C5(C)CCC(OC6OC(COC7OCC(O)C(O)C7O)C(O)C(OC7OCC(O)C(O)C7O)C6OC6OC(CO)C(O)C(O)C6OC6OCC(O)C(O)C6O)C(C)(C)C5CCC43C)C2CC1(C)C (configuration not stated)
outcome [1]: inactive [at 9.29 µM]
outcome [2]: inactive [at 9.29 µM]

CC1(CO)CC[C@]2(C(=O)O[C@@H]3O[C@H](CO)[C@@H](O)[C@H](O)[C@H]3O)CC[C@]3(C)C(=CCC4[C@@]5(C)C[C@H](O)[C@H](O[C@@H]6OC[C@@H](O)[C@H](O)[C@H]6O)[C@@](C)(CO)C5CC[C@]43C)C2C1 (some centres not stated)
outcome [1]: inactive [at 9.29 µM]
outcome [2]: inactive [at 9.29 µM]

CCCCS(=O)(=O)Nc1ncnc(OCCOc2ncc(Br)cn2)c1-c1ccc(Br)cc1
Potency [1]: inactive
Potency [2]: inactive

CNC(=O)[C@H]1O[C@@H](n2cnc3c(NCc4ccc(N)c(I)c4)ncnc32)[C@H](O)[C@@H]1O
outcome [1]: inactive [at 9.29 µM]
outcome [2]: inactive [at 9.29 µM]

Cc1ncc([N+](=O)[O-])n1CC(O)CN1CCOCC1 (configuration not stated)
Potency [1]: inactive
Potency [2]: inactive

NC1CCC(N[C@@H]2C[C@H]2c2ccccc2)CC1 (some centres not stated)
Potency [1]: inactive
Potency [2]: inactive

CC(CCC1(O)OC2CC3C4CCC5CC(O[C@@H]6O[C@H](CO)[C@@H](O)[C@H](O)[C@H]6O[C@@H]6OC[C@@H](O)[C@H](O)[C@H]6O)C(O)CC5(C)C4CCC3(C)C2C1C)CO[C@@H]1O[C@H](CO)[C@@H](O)[C@H](O)[C@H]1O (some centres not stated)
outcome [1]: inactive [at 9.29 µM]
outcome [2]: inactive [at 9.29 µM]

CCC(=O)N[C@@H]1Cc2ccccc2[C@H](c2ccccc2)C1
Potency [1]: inactive
Potency [2]: inactive

C[C@@H]1O[C@@H](O[C@H]2[C@H](O)[C@@H](C(=O)O)O[C@@H](O[C@H]3CC[C@@]4(C)C(CC[C@]5(C)C4CC=C4C6CC(C)(C)CC[C@]6(C(=O)O)CC[C@]45C)C3(C)C)[C@@H]2O[C@@H]2O[C@H](CO)[C@@H](O)[C@H](O)[C@H]2O)[C@H](O)[C@H](O)[C@H]1O (some centres not stated)
outcome [1]: inactive [at 9.29 µM]
outcome [2]: inactive [at 9.29 µM]

CC(C)NC[C@H](O)COc1ccc(CCOCC2CC2)cc1
Potency [1]: inactive
Potency [2]: inactive

Cc1ccc(Sc2cncc3sc(C(N)=O)cc23)cc1
Potency [1]: inactive
Potency [2]: inactive

CC1=C2C(=O)O[C@@H](c3ccoc3)[C@]2(C)CCC1
Potency [1]: inactive
Potency [2]: inactive

C=CC(C)(O)CC/C=C(\C)C(=O)OCC1OC(OC2CCC3(C)C(CCC4(C)C3CC=C3C5CC(C)(C)C(O)CC5(C(=O)O)CCC34C)C2(C)C)C(O)C(OC2OC(CO)C(O)C(OC3OC(CO)C(O)C(OC4OC(COC5OC(CO)C(O)C(O)C5O)C(O)C(O)C4O)C3O)C2O)C1O (configuration not stated)
outcome [1]: inactive [at 9.29 µM]

CC(C)CC1NC(=O)C(C(C)c2ccccc2)NC(=O)C(C(C)C)NC(=O)C(C)NC(=O)CCCNC(=O)C(Cc2c[nH]c3ccccc23)NC(=O)C(C)NC1=O (stereo not drawn) (cyclo([GABA]AV[ξPhe(βξ-Me)]LAW); configuration not given here)
Potency [1]: inactive
Potency [2]: inactive

CCC(C)C(=O)O[C@@H]1[C@@H](O)[C@@H](O[C@H]2O[C@H](CO)[C@@H](O)[C@H](O)[C@H]2O)O[C@H](CO)[C@H]1O (some centres not stated)
Potency [1]: inactive

COC(=O)[C@H](OC(C)=O)[C@H]1C(C)(C)C(=O)[C@H]2CC3=C4CC(=O)O[C@@H](c5ccoc5)[C@]4(C)CCC3[C@@]1(C)C2=O (some centres not stated)
Potency [1]: inactive
Potency [2]: inactive

C=CC1(C)CC(O)C2(CCC3C(C)(C(=O)O)CCCC3(C)C2=O)C1 (configuration not stated)
Potency [1]: inactive

CC1(C)OC(=O)C(OCC2CC2)=C1c1ccc(S(C)(=O)=O)cc1
Potency [1]: inactive
Potency [2]: inactive

COC(=O)CC[C@@H](C)[C@H]1CC[C@H]2[C@@H]3CC(=O)[C@H]4C[C@H](OC(C)=O)CC[C@]4(C)[C@H]3CC[C@]12C
Potency [1]: inactive

COc1cc(C(C)=O)ccc1O[C@@H]1O[C@H](CO[C@@H]2O[C@@H](C)[C@H](O)[C@@H](O)[C@H]2O)[C@@H](O)[C@H](O)[C@H]1O
Potency [1]: inactive
Potency [2]: inactive

CC(C)=CCc1ccc(Oc2c(O)cc(C)cc2CO)c(C(=O)O)c1O
Potency [1]: inactive
Potency [2]: inactive

O=c1ccn(C2OC(CO)C(O)C2O)c(=O)[nH]1 (configuration not stated)
Potency [1]: inactive
Potency [2]: inactive

C=C1[C@H]2[C@H](O[C@@H]3O[C@H](COC(=O)/C=C/c4cc(OC)c(O)c(OC)c4)[C@@H](O)[C@H](O)[C@H]3O)OC=C(C(=O)O)[C@H]2C[C@@H]1O
Potency [1]: inactive
Potency [2]: inactive

C[C@H]1[C@H](C)CC[C@]2(C(=O)O)CC[C@]3(C)C(=CC[C@@H]4[C@@]5(C)C[C@@H](O)[C@H](O)[C@@](C)(CO)[C@@H]5CC[C@]43C)[C@H]12
Potency [1]: inactive
Potency [2]: inactive

OCC1=CC[C@@H]2C=CO[C@@H](O[C@@H]3O[C@H](CO)[C@@H](O)[C@H](O)[C@H]3O)[C@H]12
Potency [1]: inactive
Potency [2]: inactive

OC[C@H]1O[C@@H](Oc2ccc3c(c2)OC[C@H]2c4cc5c(cc4O[C@@H]32)OCO5)[C@H](O)[C@@H](O)[C@@H]1O
Potency [1]: inactive
Potency [2]: inactive

OC1COC(OCC2OC(OCCc3ccccc3)C(O)C(O)C2O)C(O)C1O (configuration not stated)
Potency [1]: inactive
Potency [2]: inactive

CC1(C)C(=O)N2c3ccccc3[C@]3(CC(n4cnc5ccccc5c4=O)C(=O)O3)[C@H]2N1O (some centres not stated)
Potency [1]: inactive
Potency [2]: inactive

Cc1cc(N2CCCCC2)nc2ccccc12
Potency [1]: inactive
Potency [2]: inactive

COC(=O)C1=CO[C@@H](O[C@@H]2O[C@H](CO)[C@@H](O)[C@H](O)[C@H]2O)[C@@H]2[C@@H](C)[C@@H](O)C[C@H]12
Potency [1]: inactive
Potency [2]: inactive

O=C(O)c1ccc(CCCc2ccc(OCCc3ccc(F)cc3)cc2)o1
Potency [1]: inactive
Potency [2]: inactive

CC1=CC(=O)CC(C)(C)C1CCC(C)OC1OC(COC(=O)c2cc(O)c(O)c(O)c2)C(O)C(O)C1O (configuration not stated)
Potency [1]: inactive
Potency [2]: inactive
